Molecules are shown by their SMILES. Several values for one entry are separate records, joined by “and”; a condition that tells them apart may be missing. Identical values can stand only once. The campaign covered roughly 77,000 compounds. About 4,600 (6%) were called active. Another 1% or so got no clear call; they are omitted. The entries come from a sample that favours actives as a whole. A number with no mark means an inactive call.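 Rule for the calls: active = mean inhibition above about 93%, with at least 55% of replicates each passing it (limit read from the data, passing the limit was not always enough); inconclusive = only one of those two conditions holds; inactive = neither condition holds.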

The experiment is described as follows: growth inhibition of T. cruzi in host fibroblasts – cell-based, beta-gal Tulahuen parasites, NIH3T3 host, luminescence, primary screen (AID 624255). As to conditions: T. cruzi beta-gal in NIH3T3, GalScreen luminescence, 90 h; at 8.34 µM; hits give high values.
On to `O=C(Cc1ccccc1)N1CCCCN2[C@H](C1)[C@H](c1ccc(C#CC3(O)CCCC3)cc1)[C@@H]2CO`, for which the inhibition is 84.7%. The same measure for `O=C(Cc1ccncc1)N1CCCCN2[C@@H](CO)[C@H](c3ccc(-c4ccncc4)cc3)[C@@H]2C1`: 60.5%. The same measure for `O=C(O)[C@H]1[C@H](CO)[C@H]2Cn3c(cccc3=O)[C@@H]1N2C(=O)c1ccccc1`: 42.5%.

`COc1ccc(C#Cc2ccc([C@H]3[C@H](CO)N4CCCCN(C(=O)Cc5ccccc5)C[C@@H]34)cc2)cc1`: the inhibition is 109% (active). Turning to `COc1cccc(-c2ccc3n(c2=O)C[C@@H]2[C@@H](CO)[C@H](C(=O)O)[C@H]3N2C(=O)c2cnccn2)c1`, the inhibition was 39.3%. Under `O=C(Cc1cccnc1)N1CCCCN2[C@@H](CO)[C@H](c3ccc(C#CC4CCCC4)cc3)[C@@H]2C1` stands 110% (active); under `O=C(Cc1ccccn1)N1CCCCN2[C@@H](CO)[C@@H](c3ccc(C#Cc4ccccc4)cc3)[C@@H]2C1`, 110% (active); under `COC(=O)[C@@H]1[C@@H](CO)[C@@H]2Cn3c(ccc(-c4ccc(F)cc4)c3=O)[C@H]1N2C(C)=O`, -2.43%.

For `COC(=O)[C@@H]1[C@@H](CO)[C@@H]2Cn3c(ccc(C4=CCCCC4)c3=O)[C@H]1N2CC1CC1`, the inhibition was 48.5%. Under `COC(=O)[C@H]1[C@H](CO)[C@H]2Cn3c(ccc(C4=CCCC4)c3=O)[C@@H]1N2C(=O)CC1CC1` stands 11.8%; under `C[C@H]1CN([C@@H](C)CO)C(=O)CCCn2nncc2CO[C@H]1CN(C)C(=O)Oc1cccc2ccccc12`, -20.3% and -6.68%.

In the case of `C/C=C/c1ccc([C@H]2[C@H](CO)N3CCCCN(C(=O)Cc4ccncc4)C[C@@H]23)cc1`, the inhibition is 126% (active). The same measure for `COc1cccc(-c2ccc([C@H]3[C@H]4CN(C(=O)Cc5ccncc5)CCCCN4[C@H]3CO)cc2)c1`: 80.9%. The same measure for `O=C(Cc1ccccc1)N1CCCCN2[C@H](CO)[C@H](c3ccc(C#Cc4ccccc4)cc3)[C@H]2C1`: 94.6%; for `N#Cc1cccc(-c2ccc([C@H]3[C@@H](CO)N4CCCCN(C(=O)Cc5cccnc5)C[C@@H]34)cc2)c1`: 61.2%; for `OC[C@@H]1[C@H]2c3ccccc3NC[C@H]2N1Cc1cccnc1`: 77.8%. The same measure for `O=C(Cc1ccncc1)N1CCCCN2[C@@H](CO)[C@H](c3ccc(C#CC4(O)CCCC4)cc3)[C@@H]2C1`: 93.8%; for `O=C(O)[C@H]1[C@H](CO)[C@H]2Cn3c(ccc(-c4ccccc4F)c3=O)[C@@H]1N2C(=O)c1cccnc1`: 30%.

On to `COC(=O)[C@H]1[C@H](CO)[C@H]2Cn3c(ccc(-c4cccc(F)c4)c3=O)[C@@H]1N2Cc1ccccc1`, for which the inhibition is 8.82%. The same measure for `COC(=O)C[C@@H]1CC[C@@H]2NC[C@@H](O)COC[C@H]2O1`: 54.8%. Consider `COc1ccc(-c2ccc([C@H]3[C@H](CO)N4CCCCN(C(=O)Cc5ccncc5)C[C@@H]34)cc2)cc1`, for which the inhibition was 102% (active). Consider `O=C(Cc1ccncc1)N1CCCCN2[C@H](CO)[C@@H](c3ccc(C#CC4(O)CCCC4)cc3)[C@H]2C1`, for which the inhibition is 63%. Under `COC(=O)[C@H]1[C@H](CO)[C@H]2Cn3c(ccc(-c4ccccc4F)c3=O)[C@@H]1N2C(=O)C1CCC1` stands 44.2%; under `O=C(Cc1ccccn1)N1CCCCN2[C@H](C1)[C@H](c1ccc(-c3ccccc3F)cc1)[C@@H]2CO`, 16.7%. Under `C[C@H]1CN([C@@H](C)CO)C(=O)CCCn2nncc2CO[C@H]1CN(C)C(=O)Oc1ccccc1` stands 32% and -17.3%.

Source of the values: PubChem BioAssay AID624255 (Broad Institute, 2012).
